From PubChem
Cycloheximide cs – counter-screen hit for Shiga toxin inhibitors, cycloheximide; 12% of 300,000 active; AID 2314; max response, %; cell reporter, cycloheximide protein synthesis inhibition counterscreen; in the data active = max response mostly above about 13%, no sharp cut-off; inactive = mostly below about 14%; also: read at 38.3 µM for the half of the compounds with a filed dose
NS1 inh – inhibitors of influenza NS1 protein function. Potency, µM (titrated, usually from 46.1 µM). 0.4% of 270,000 active. AID 2326; calls by dose curve; also: actives are rising curves; nearly all actives have a fitted effect of over 50% in size
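Compounds were scored for reversing the slow growth caused by influenza A NS1 in S. cerevisiae, measured by optical density at 600 nm. Assay medium contained 2% galactose at pH 6.0; NS1-free yeast of the same strain were the positive control.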
AmpC detergent – blocks E. coli AmpC beta-lactamase in detergent assay; AmpC hydrolysis of nitrocefin, absorbance 480 nm, 0.01% Triton; AID 485294; P00811; 0.041% of 370,000 active; Potency, µM (top dose mostly 114 µM), most hits filed as inhibitors; also: nearly all actives have a fitted effect of over 25% in size
Target sequence (P00811 whole entry, looked up): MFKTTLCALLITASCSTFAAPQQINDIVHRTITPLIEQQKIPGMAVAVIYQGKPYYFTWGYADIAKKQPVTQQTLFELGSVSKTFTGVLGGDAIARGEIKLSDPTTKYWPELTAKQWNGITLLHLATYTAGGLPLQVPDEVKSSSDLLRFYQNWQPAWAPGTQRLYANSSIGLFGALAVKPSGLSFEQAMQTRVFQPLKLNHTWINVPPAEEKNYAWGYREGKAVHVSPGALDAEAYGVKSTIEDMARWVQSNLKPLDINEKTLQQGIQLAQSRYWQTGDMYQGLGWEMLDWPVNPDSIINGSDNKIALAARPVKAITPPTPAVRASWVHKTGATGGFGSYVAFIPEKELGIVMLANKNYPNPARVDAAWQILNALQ
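AmpC (5.3 nM in the dispensed reagent) in 20 mM phosphate pH 7.0 with 0.01% (detergent screen) or 0.0001% Triton X-100 was preincubated with compounds for 15 min at room temperature. Nitrocefin was then added from an 800 uM solution, and hydrolysis was followed at 480 nm.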
AmpC no deterg – AmpC beta-lactamase inhibition without detergent; Potency, µM (series often up to 57.1 µM), actives largely listed as inhibitors; 0.52% of 330,000 active; AmpC nitrocefin hydrolysis, absorbance 480 nm, 0.0001% Triton; P00811; AID 485341; also: nearly all actives have a fitted effect of over 20% in size
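20 mM phosphate pH 7.0 + 0.01% (detergent screen) or 0.0001% Triton X-100; 5.3 nM AmpC reagent; cpd preinc 15 min RT; nitrocefin (800 uM stock) to start; A480 q20 s × 4 min; Activity was normalised to no-enzyme and no-compound control wells.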
Shiga toxin inh – Shiga toxin inhibition; Vero cells, Shiga toxin protein synthesis inhibition reporter; inhibition, % at 38.7 µM; 9.2% of 290,000 active; AID 2315; in the data active = inhibition mostly above about 28%, no sharp cut-off; inactive = mostly below about 43%
Numbers stand for hits; i = inactive; ? = inconclusive; nt = no result shown; [ ] = remark or other dose. This is one part of a sample in which hits are shown more often than they occur. Unless noted, calls follow the shape of the dose curve; as a rule, active = well fitted curve in the direction sought with a large enough effect; inconclusive = small, poorly fitted or top-dose-only effect, or another doubt; inactive = no such curve, though single readings can be large; an effect the other way counts as inactive or inconclusive.

SMILES	Cycloheximide cs	NS1 inh	AmpC detergent	AmpC no deterg	Shiga toxin inh
O=C(N/N=C/c1ccccc1Cl)c1ccncc1	i	i	i	i	i
CCCc1nnc(NC(=O)CCC(=O)N2CCN(Cc3ccc(OC)c(F)c3)CC2)s1	i	i	i	i	i
Cc1ccc(NC(=O)NCCN2CCCCC2)cc1	8.8	i	i	i	i
Cc1ccc(/C=C/C(=O)Nc2cc(C)on2)cc1	58	i	i	i	62
COc1ccc(/C=C/c2nc3cc(-c4ccccc4)ccc3o2)cc1O	97.1	i	i	i	99.8
COc1cc(NC(=O)CN2C(=O)NC(C)(CCC(C)C)C2=O)cc(OC)c1 (stereo unspecified)	i	i	?	i	i
CCOC(=O)c1oc2ccccc2c1NC(=O)c1ccccc1OC	i	i	i	i	i
CCc1ccccc1NC(=O)c1cnn(-c2ccccc2)c1C	16.2	i	i	i	35.9
CCc1ccccc1OCC(=O)NC1CCCC1	i	?	i	i	i
Oc1[nH]c2ccccc2c1N=Nc1ccccc1F	21	i	i	i	125
CC(C)(C)C1c2[nH]c3ccccc3c2CCN1Cc1cccc(OCCO)c1 (stereo unspecified)	10.7	i	i	i	i
CCOc1ccc(CN2C(=O)c3ccccc3Sc3ccc(C(=O)NCc4ccc(C)cc4)cc32)cc1	i	nt	i	nt	i
COC(=O)c1c(C(=O)OC)c(-c2ccc(OC)cc2)n2c1CS(=O)(=O)C2	i	i	i	i	i
O=C(Nc1cccc(-c2cn3c(n2)SCC3)c1)c1ccc2ccccc2n1	45	nt	?	i	133
CSc1ccccc1OCc1cc(C(=O)NC2CCOC(C)(C)C2)no1 (stereo unspecified)	22	i	i	i	97
COc1ccc(-c2noc(CCC(=O)Nc3ccc(C)c(C)c3)n2)cc1	14.8	i	i	i	i
Cc1nc2nc(-c3cccnc3)nn2c(C)c1Cl	i	i	i	i	i
C[C@@H]1OC(Oc2ccccc2-c2cc(=O)c3c(O)cc(O)c([C@@H]4O[C@H](CO)[C@@H](O)[C@H](O)[C@H]4O)c3o2)[C@H](O)[C@H](O)[C@H]1O (stereo partly specified)	i	nt	nt	nt	i
CNC(=O)Nc1ccc2snnc2c1	i	i	i	i	i
Cc1ccc2c(c1)/C(=N/OC(=O)c1ccc(F)cc1)CCS2	i	i	i	i	i
CCOC(=O)c1csc(-c2sccc2Br)n1	51	i	i	i	54
CC(C)CC(=O)NC(=S)Nc1ccc(N2CCCC2)c(Cl)c1	i	i	?	i	56.5
Brc1ccc(N/N=C(/N=Nc2nn[nH]n2)c2ccccc2)cc1	19	i	i	i	i
Cc1c(CC(=O)N2CCC(C(=O)O)CC2)c(=O)oc2cc3c(cc12)CCC1(CCCCC1)O3	i	i	i	i	i
O=c1[nH]c(=S)n(CCC2=CCCCC2)c(O)c1C=NCc1cccnc1	i	i	i	i	i
SMILES	Cycloheximide cs	NS1 inh	AmpC detergent	AmpC no deterg	Shiga toxin inh
Cc1ccc(S(=O)(=O)N(C)CCCC(=O)N2CCN(c3ccccn3)CC2)cc1	i	i	i	i	i
CCSc1nnc(NC(=O)c2cnccn2)s1	i	i	i	i	i
COc1cccc(OCC(=O)O/N=C(\N)c2ccncc2)c1	27.7	i	?	i	59.3
CCOC(=O)c1ccc(NC(=O)Nc2ccccn2)cc1	24.1	i	i	i	61.3
CN1C(=O)C(=Cc2coc3ccccc3c2=O)C(=O)N(C)C1=O	20.3	i	i	i	i
CCC(C(=O)NC(C)(C)C)N(C(=O)Cn1nnc(-c2ccccc2F)n1)c1cccc2c1CCCC2 (stereo unspecified)	i	i	i	i	i
O=C(Nc1ccc(Cl)cc1)Nc1ccccn1	41	i	i	i	103
O=c1c(-c2ccccc2)nnc2sc(COc3ccc(Br)cc3)nn12	i	i	i	i	i
CCn1c(SCC(=O)Nc2c(C)cccc2C)nnc1-c1nonc1NC(C)=O	nt	nt	i	nt	nt
CC(Cc1c[nH]c2ccccc12)C(=O)NCc1ccco1 (stereo unspecified)	i	i	i	i	i
O=C(NCCOCCn1c(=O)oc2ccccc21)Nc1ccc(Cl)cc1	nt	nt	i	nt	nt
O=C1CS/C(=C/C(=O)c2cccc(Cl)c2)N1	27	nt	i	i	i
COc1cc(/C=C(\C#N)c2nc3ccccc3[nH]2)ccc1OC(=O)c1ccco1	47.8	i	i	i	42.9
COCCCNC(=O)CSc1nc2c(sc3ccccc32)c(=O)n1CCc1ccccc1	nt	nt	i	nt	nt
CCc1ccc(NC(=S)NC(=O)CC(C)C)cc1	70.5	?	i	i	19.1
CC(C)c1nc2cc(C(=O)NC(c3cccnc3)C(F)(F)F)ccc2o1 (stereo unspecified)	17.9	i	i	i	i
CCc1ccc2oc(-c3cccc(NC(=O)c4cc5ccccc5o4)c3)nc2c1	nt	nt	i	nt	nt
CCOc1ccc2nc(SCC(=O)N3CCCCCC3)c(C#N)cc2c1	i	i	?	i	i
CSc1ccc(-c2nc(CSCC(=O)NC3CC3)c(C)o2)cc1	19.7	i	i	i	26.9
Nc1ncnc(Nc2ccc(F)c(Cl)c2)n1	19	i	i	i	57
Cc1cc(C(=O)Nc2ccc3c(c2)OCCO3)c2ccccc2n1	21.7	nt	i	i	79.9
Cc1cc(S(=O)(=O)NCCc2csc(-c3cccc(F)c3)n2)ccc1F	nt	nt	i	nt	nt
CCn1c(COc2ccccc2C)nc2ccccc21	33	i	?	i	39
CCCCCCCCCCCCSCCOCCO	i	nt	nt	nt	i
O=C(NCc1cccnc1)c1ccc(NC(=O)c2ccc([N+](=O)[O-])cc2)cc1	i	i	i	?	i
SMILES	Cycloheximide cs	NS1 inh	AmpC detergent	AmpC no deterg	Shiga toxin inh
COc1ccc(-c2cc(-c3ccccc3)nc(Cl)n2)cc1OC	13.8	i	?	i	i
CCN(c1ccccc1)S(=O)(=O)c1nnc(NC(=O)COc2ccccc2F)s1	nt	nt	i	nt	nt
O=C(Nc1ccccc1O)c1ccc(NS(=O)(=O)c2cccc3cccnc23)cc1	i	i	i	16µM	i
COc1ccc(C(=O)O/N=C(\C)c2ccccc2)cc1	i	i	i	i	i
CC(C)(C)c1ccc(-c2nc(NC(=O)CSc3ncnc4sc5c(c34)CCCC5)ns2)cc1	nt	nt	i	nt	nt
Cc1ccc(N/N=C(\C#N)C(N)=S)cc1C	i	nt	i	i	i
C/C(=N\NC(=O)C(c1ccccc1)c1ccccc1)c1ccc(O)cc1	i	i	?	i	i
Cc1ccc2nc(-c3ccc(NC(=O)Cc4cccs4)cc3)[nH]c2c1	30	i	?	i	i
CC(C)N(CCO)C(=O)CCc1nnc(CCCc2ccccc2)o1	38.7	i	?	i	63.4
